# The full list was thinned out, with hits kept by preference.
# SF-1 inh = SF-1 (human) inhibition. Q13285. CHO-K1 Gal4-SF-1 LBD luciferase reporter. inhibition, % at 10 µM. actives 0.55% (n = 65,000);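 active means inhibition above the mean inhibition of all tested compounds plus 3 SD, cut at about 48% in these data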;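 further: 0% = SF-1 transfected cells with DMSO and 100% = mock-transfected cells lacking SF-1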
# Target sequence (Q13285 whole entry, looked up, the tested form may be a part): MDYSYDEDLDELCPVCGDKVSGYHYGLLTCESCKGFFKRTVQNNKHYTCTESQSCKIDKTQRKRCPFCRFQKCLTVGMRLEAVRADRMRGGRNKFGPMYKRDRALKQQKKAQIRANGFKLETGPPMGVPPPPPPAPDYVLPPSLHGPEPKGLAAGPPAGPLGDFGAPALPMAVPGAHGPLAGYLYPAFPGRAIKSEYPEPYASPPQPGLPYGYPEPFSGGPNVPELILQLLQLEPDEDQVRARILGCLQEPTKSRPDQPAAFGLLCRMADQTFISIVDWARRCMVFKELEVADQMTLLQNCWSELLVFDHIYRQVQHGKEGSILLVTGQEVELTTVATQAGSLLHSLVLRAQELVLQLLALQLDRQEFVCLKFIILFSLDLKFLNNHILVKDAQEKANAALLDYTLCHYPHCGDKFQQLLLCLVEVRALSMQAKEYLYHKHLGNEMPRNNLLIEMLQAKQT
# * hit, by the source's call.
SMILES,SF-1 inh
O=C(COc1ccc(-c2ccccc2)cc1)N1CCN(C(=O)c2cccnc2)CC1,-16
COc1ccc(O)c(C(=O)CC(=O)c2ccc(F)cc2)c1,52*
CCC(C)OC(=O)c1[nH]c2c(c1C)C(=O)CC(c1ccc(N(C)C)cc1)C2 (centres undefined),-57
CCCc1ccc(-c2ccc(F)c(N)c2)nc1,60*
Cc1cc(C)n(-c2nc(C)nc3sc4c(c23)CCC(C)C4)n1 (centres undefined),5
CN(C)C(=O)CCc1nc(-c2ccc(C(C)(C)C)cc2)no1,83*
O=C1C2CC=CCC2C(=O)N1c1n[nH]c(Cc2ccccc2)n1 (centres undefined),1
CCSCCOC(=O)C1=C(C)NC(=O)NC1c1cc(OC)ccc1OC (centres undefined),-5
COc1cccc2cc(C(=O)C3=C(O)C(=O)N(CCN4CCOCC4)C3c3cccs3)oc12 (centres undefined),13
CCCCOC(=O)c1[nH]c2c(c1C)C(=O)CC(c1cc(OC)c(OC)c(OC)c1)C2 (centres undefined),54*
CNC(=O)NC(=O)COC(=O)CCCOc1ccc(OC)cc1,9
N#CCCN(CCC#N)C(=O)c1ccc(Cl)cc1,5
O=C(Cn1nnc(-c2ccccc2)n1)OCc1csc(-c2ccccc2)n1,-19
CCOC(=O)C1CCN(C(=O)CC(NS(=O)(=O)c2ccc(OC)cc2)C(C)C)CC1 (centres undefined),-2
Cc1csc(NC(=O)c2cnc3ccccn3c2=O)n1,-61
Cc1cc(C)nc(NCC(O)CNc2ccccc2Cl)n1 (centres undefined),1
O=C(Nc1cccc(-c2nnc(-c3ccccc3)o2)c1)c1ccc(Br)o1,-67
CC1=C(c2ccc(C)cc2)S(=O)(=O)N(CC(=O)O)C1=O,3
CCOC(=O)c1c(C)[nH]c(C(=O)COC(=O)CNC(=O)C2CCCCC2)c1C,0
CCOC(=O)C1=Nc2ccccc2C1=[N+]=[N-],84*
Cc1ccc2oc(=O)c3cnn(CC(=O)NCCCOC(C)C)c3c2c1,-4
O=C1CCCC2=C1C(c1ccco1)Nc1ccc3ccccc3c12 (centres undefined),4
CC1CC(=O)N(CC(=O)Nc2ccc3c(c2)OCCO3)c2ccccc2S1 (centres undefined),0
CCOc1ccccc1C(=O)N1CCN=C1SC,6
Cc1nnc(NC(=O)c2ccc(S(=O)(=O)N(C)Cc3ccccc3)cc2)o1,22
SMILES,SF-1 inh
CCCCOc1ccc(-c2ncc(Cl)cn2)cc1,-26
COc1cccc(-c2nnc(NC(=O)c3ccc(S(=O)(=O)N4CC(C)OC(C)C4)cc3)o2)c1 (centres undefined),49*
O=C(COC(=O)C1CCCN1S(=O)(=O)c1ccc(Cl)cc1)Nc1ccc2c(c1)OCO2 (centres undefined),-19
O=C(CSc1cccc2cccnc12)NCc1ccco1,12
O=C(Cn1nc(Cc2cccnc2)c2ccccc2c1=O)NCc1ccc2c(c1)OCO2,-4
O=C(CSc1nnnn1C1CCCC1)Nc1cccc(NC(=O)c2ccco2)c1,-3
CCOC(=O)Cn1c(-c2ccccn2)nc2ccccc21,7
NC(=O)CS(=O)(=O)c1nc2ccccc2n1Cc1ccccc1F,10
c1ccc(-c2nnc(-c3ccccn3)nn2)nc1,-47
CCN1CCN(Cc2nc3c(c(=O)n(C)c(=O)n3C)n2CCCc2ccccc2)CC1,9
O=C(NC1=NCCS1)C1COc2ccccc2O1 (centres undefined),66*
c1ccc2c(-c3nc(-c4ccncc4)no3)cccc2c1,-74
CCOc1ccc2[nH]c(S(=O)(=O)CC)nc2c1Cl,-9
O=C(NCc1ccccn1)c1ccc2ccccc2n1,-4
CC1CCCN(Cc2nc3c(c(=O)n(C)c(=O)n3C)n2CCCc2ccccc2)C1 (centres undefined),14
N#CC1=C(N)C(C#N)(C#N)[C@H](c2ccncc2)[C@H]2CN(C(=O)OCc3ccccc3)CC=C12,48*
c1ccc(-c2nc3ccccc3s2)nc1,-60
CC(C)(CC(=O)O)Cc1nc(-c2ccc(Cl)cc2)no1,-63
Cc1onc(-c2ccccc2Cl)c1-c1nc(-c2ccccn2)no1,-7
CSCc1nnc(NC(=O)c2ccc(S(=O)(=O)N(CC(C)C)CC(C)C)cc2)o1,48*
Cc1ccc2[nH]c(-c3cccc(N)c3)cc2c1,-51
CC(=O)c1c(C)[nH]c(C(=O)Nc2ccc(C)cn2)c1C,51*
CCc1nc2oc3ccccc3c(=O)c2c(=O)n1-c1ccccc1,-71
Cn1c(SC2=CS(=O)(=O)c3ccccc32)nc2ccccc21,68*
COC(=O)CSc1nc(C)cc(Oc2ccccc2)n1,-7
SMILES,SF-1 inh
CC(C)COC(=O)N(C)c1ccc(C(O)(C(F)(F)F)C(F)(F)F)cc1,-12
c1ccc(-c2noc(C34CC5CC(CC(C5)C3)C4)n2)nc1,-86
O=C1NCCCC1C(=O)NCCN1C(=O)CCC1=O (centres undefined),-16
O=C(NC1CCCCCC1)C1CCN(C(=O)Cc2ccccc2)CC1,18
CCc1ccccc1NC(=O)c1nnn(CC(=O)Nc2ccccc2C)c1N,4
Oc1c(CN2CCN(c3ccccn3)CC2)cc(Cl)c2cccnc12,67*
CC(=O)Nc1ccc(-c2nc3c(C)cccc3[nH]2)cc1,-99
Cc1cc(C)nc(NC2=NCC(=O)N2c2ccc3c(c2)OCCO3)n1,12
CS(=O)(=O)c1nc(-c2ccccc2)cc(C(F)(F)F)n1,52*
Cc1cc(C)nc(SCC(=O)N2CCCCC2)n1,8
COc1ccc2[nH]c(=O)c(CN(C(=O)C3CCCO3)c3cccc(C)c3)cc2c1 (centres undefined),5
COc1cccc(-c2csc(NC(=O)C3CC3)n2)c1,-60
CCCN(Cc1ccccc1)C(=O)Nc1ccc2c(c1)nnn2C,-33
Cc1csc2nc(CNS(=O)(=O)c3ccc(-c4ccccc4)cc3)cn12,3
CCOCC(=O)Nc1ccc(S(=O)(=O)NCCc2ccccc2)cc1,1
COc1ccc(-n2ncc3c(N4CCCCC4)ncnc32)cc1,84*
COc1ccc(-n2nc(C(=O)NCc3ccco3)c3c4ccccc4n(C)c3c2=O)cc1,26
COc1ccc(N=CC2=C(O)CC(C)(C)CC2=O)cc1,-87
O=C1C/C(=C/NCc2ccccc2)C(=O)N1,6
COc1ccc(NC(=O)Nc2cccc(C)n2)cc1,-64
COc1cc2c(cc1NC(=O)CN1C(=O)NC3(CCc4ccccc43)C1=O)oc1ccccc12 (centres undefined),-3
COC(=O)N(C)CCCC1(C)C(=O)N(C)c2ccc(O)cc21 (centres undefined),-2
O=C(NC1CC1)c1ccc(-c2nc3ccccc3s2)s1,79*
Cc1csc(NC(=O)c2sc3nc(-c4cccs4)ccc3c2N)n1,-50
COc1ccc(-n2ccnc2SCC(=O)NCc2ccc3c(c2)OCO3)cc1,-6
CCOC(=O)c1ccc(S(=O)(=O)NC2CCCCCCC2)n1C,-3
c1coc(CNc2nc3sc4c(c3c3ncnn23)CCCC4)c1,-7
Cc1nn2cc(-c3ccc(N)cc3)nc2s1,-88
Nc1nc(Cl)nc2c1ncn2[C@H]1C[C@H](O)[C@@H](CO)O1,79*
